Data published in publication PMC4336329 (PLoS ONE, 2015).
Screen size: about 310,000 compounds; about 14,000 (4.5%) showed an effect of 50% or more. Effects have a minus sign here. This is one part of a sample in which strong results are shown more often than they occur.

Biological target: human ether-à-go-go-related gene (hERG) potassium channel (human, UniProt Q12809)
Assay: primary screen, population patch clamp on CHO cells stably expressing hERG; higher = less effect of the substance
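Note: peak tail current of the secondary pulse compared with the same well before compound.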

human ether-à-go-go-related gene (hERG) potassium channel, sequence (Q12809 whole entry, looked up): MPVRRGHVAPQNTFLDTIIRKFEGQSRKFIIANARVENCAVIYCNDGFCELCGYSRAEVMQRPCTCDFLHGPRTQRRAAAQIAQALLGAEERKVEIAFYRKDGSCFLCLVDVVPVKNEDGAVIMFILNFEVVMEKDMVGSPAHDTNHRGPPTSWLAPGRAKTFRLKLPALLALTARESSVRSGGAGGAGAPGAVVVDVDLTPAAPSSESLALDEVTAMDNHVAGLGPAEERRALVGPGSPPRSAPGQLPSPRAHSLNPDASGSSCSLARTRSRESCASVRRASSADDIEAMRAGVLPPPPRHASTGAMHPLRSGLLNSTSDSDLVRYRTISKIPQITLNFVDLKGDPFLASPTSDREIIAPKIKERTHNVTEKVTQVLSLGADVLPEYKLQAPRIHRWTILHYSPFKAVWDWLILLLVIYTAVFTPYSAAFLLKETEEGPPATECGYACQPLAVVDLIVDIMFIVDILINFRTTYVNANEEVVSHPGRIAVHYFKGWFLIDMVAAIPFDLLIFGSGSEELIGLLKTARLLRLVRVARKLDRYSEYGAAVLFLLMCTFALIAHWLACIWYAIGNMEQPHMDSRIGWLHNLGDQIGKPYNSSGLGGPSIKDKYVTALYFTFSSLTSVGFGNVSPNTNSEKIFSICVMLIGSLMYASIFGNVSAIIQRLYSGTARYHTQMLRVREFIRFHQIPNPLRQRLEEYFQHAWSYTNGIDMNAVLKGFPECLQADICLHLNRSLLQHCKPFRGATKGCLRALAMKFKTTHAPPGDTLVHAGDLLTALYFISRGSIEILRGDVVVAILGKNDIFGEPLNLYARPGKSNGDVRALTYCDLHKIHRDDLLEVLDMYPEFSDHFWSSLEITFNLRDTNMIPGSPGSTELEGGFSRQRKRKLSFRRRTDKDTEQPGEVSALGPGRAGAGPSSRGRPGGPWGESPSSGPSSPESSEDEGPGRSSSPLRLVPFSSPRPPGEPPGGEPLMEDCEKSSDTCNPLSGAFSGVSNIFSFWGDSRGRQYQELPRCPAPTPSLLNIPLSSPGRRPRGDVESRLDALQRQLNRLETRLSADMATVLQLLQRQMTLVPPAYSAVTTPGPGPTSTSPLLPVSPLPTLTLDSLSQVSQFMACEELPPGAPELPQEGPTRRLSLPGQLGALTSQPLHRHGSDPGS

| Structure (SMILES) | hERG current change (%, negative = inhibition) at 10uM [%] |
| --- | --- |
| Cc1c(C(=O)N2CCN(S(C)(=O)=O)CC2)oc2ccccc12 | 3.49 |
| Cc1cccc(NC(=O)c2cc(-c3ccc(C)s3)nc3ccccc23)n1 | 5.03 |
| Cc1ccc(CN2C(=O)CCC2C(=O)NCc2ccc3c(c2)OCO3)cc1 (stereo not shown) | -17.4 |
| CC(C)CNC(=O)C(=O)NC1CCCC1 | 11.7 |
| O=C(Nc1ccc2c(c1)OCO2)N1CCN(c2cccc(C(F)(F)F)c2)CC1 | -1.15 |
| C=CCn1c(COc2ccccc2)nc2ccccc21 | -7.62 |
| O=[N+]([O-])c1ccccc1N(CC1CO1)S(=O)(=O)c1ccccc1 (stereo not shown) | 2.02 |
| Cc1cc(C)nc(-n2nc(C)cc2NC(=O)CNC(C)c2ccccc2)n1 (stereo not shown) | -62.2 |
| O=C(CN1CCN(c2ncccn2)CC1)NCc1ccc2c(c1)OCO2 | 20.4 |
| O=C(NCCCn1ccnc1)/C(=C/c1ccccc1)NC(=O)c1ccccc1 | -70.3 |
| O=C(c1cc2nc(-c3ccccc3)cc(-c3ccccc3)n2n1)N1CCCC1 | 9.99 |
| O=C(CNC(=O)OCc1ccccc1)Nc1ccc(Br)cc1C(=O)c1ccccc1 | -15.1 |
| O=C(Cn1c(-c2ccccc2)noc1=O)NCc1ccccc1 | 6.47 |
| Cc1cccc(N(CC(=O)NCCSCc2ccccc2)S(C)(=O)=O)c1 | 26.5 |
| Cc1oc(-c2ccc(Cl)cc2)nc1CN1CCCC(C(=O)NCc2cccnc2)C1 (stereo not shown) | -60.8 |
| Cc1nc2cc(NS(=O)(=O)c3cccc(F)c3)ccc2s1 | 7.97 |
| Cc1nc(NC(=O)CSc2nnc3ccccn23)c(Cl)cc1Cl | -3.58 |
| O=C(CN1CCC(Cc2ccccc2)CC1)N1CCc2ccccc2C1 | -69.3 |
| O=C(CCn1c(=O)c2ccccc2n(Cc2cc(=O)n3ccccc3n2)c1=O)NCc1ccco1 | -4.21 |
| CCOC(=O)N1CCN(C(=O)COc2ccc(S(=O)(=O)NC3CCCCC3)cc2C)CC1 | -16.9 |
| COC(=O)c1cc2sc(Cl)cc2n1Cc1nc(-c2ccccc2)oc1C | 3.5 |
| Cc1ccc(C)c(CN2C(=O)CSc3ccc(C(=O)NCC(C)CN4CCC(C)CC4)cc32)c1 (stereo not shown) | -75.8 |
| O=C(Nc1nccs1)C1CCN(S(=O)(=O)c2ccc(F)cc2)CC1 | 2.1 |
| COc1ccc2nc(SCC(=O)NCCc3ccccc3)[nH]c2c1 | -21.6 |
| CN(CCC1CCOCC1)Cc1cn[nH]c1-c1ccc(-c2ccccc2)cc1 | -62.6 |
| CCC1CCCCN1Cc1ccc(CNS(=O)(=O)c2ccc3c(c2)oc(=O)n3C)o1 (stereo not shown) | -19.3 |
| O=C(O)CCN=CC1=C(O)CC(c2ccccc2)CC1=O (stereo not shown) | 3.13 |
| O=C(c1ccco1)N1CCN(CC(O)COc2ccc(Br)cc2)CC1 (stereo not shown) | -72.6 |
